Only some compounds are listed: those with a hit (about 5.9% of all), similar ones and a draw of the others.
GLP-1R agonist – activates the human GLP-1 receptor. P43220. Potency, µM (series often up to 45.6 µM), without a hit: at the top dose activation, actives largely listed as activators. HEK293 GLP-1R CRE-luciferase, luminescence, 4-6 h; cells express a hypersensitive GLP-1R form. 380,000 compounds, 0.007% hits; note: % of control where 0% means no effect
RORg inh – ROR gamma (mouse) transcription inhibition; P51450; Drosophila S2 Gal4-RORgamma UAS-luciferase reporter, 20 h; Potency, µM (top dose mostly 53.6 µM), for inactives: at the highest dose activity change, negative = inhibition, hits mostly inhibitors; 310,000 compounds, 5.4% hits; AID 2551; note: % is set by controls: 0 for no effect and ±100 for the full control effect; nearly all actives have a fitted effect of over 60% in size
Target sequence (P51450 whole entry, looked up, the tested form may be a part): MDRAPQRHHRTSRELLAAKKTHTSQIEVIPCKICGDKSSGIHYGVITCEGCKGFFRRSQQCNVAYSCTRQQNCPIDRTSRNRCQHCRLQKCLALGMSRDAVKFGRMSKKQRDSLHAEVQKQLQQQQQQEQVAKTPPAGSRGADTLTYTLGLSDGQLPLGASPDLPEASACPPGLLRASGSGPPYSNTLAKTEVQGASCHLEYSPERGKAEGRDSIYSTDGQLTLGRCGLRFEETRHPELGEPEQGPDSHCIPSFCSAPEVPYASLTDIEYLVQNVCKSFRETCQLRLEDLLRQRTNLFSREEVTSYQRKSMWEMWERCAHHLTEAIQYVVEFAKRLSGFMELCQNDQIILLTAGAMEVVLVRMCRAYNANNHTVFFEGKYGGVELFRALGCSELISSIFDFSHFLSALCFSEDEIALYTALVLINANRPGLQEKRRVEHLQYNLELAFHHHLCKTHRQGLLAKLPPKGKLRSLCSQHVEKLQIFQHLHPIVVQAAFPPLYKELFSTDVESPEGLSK
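Using a luciferase readout, inhibitors were identified by reduced reporter activity in Drosophila cells coexpressing a copper-inducible Gal4–ROR gamma fusion and UAS-driven Photinus luciferase, incubated 20 hr after 700 uM copper sulfate.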
GLP-1R inv ag – GLP-1 receptor (human) inverse agonism; HEK293 GLP-1R CRE-luciferase, luminescence, 24 h; GLP-1R form is constitutively active; Potency, µM (highest dose often 38.3 µM), inactives show top-dose activity change, negative = inhibition, usual class: inhibitors; AID 624417; P43220; 410,000 compounds, 1.6% hits; note: % is set by controls: 0 for no effect and ±100 for the full control effect; nearly all actives have a fitted effect of over 55% in size
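Inverse agonists were sought by their lowering of basal cAMP reporter luciferase output in HEK293 cells stably carrying constitutively active human GLP-1R, after 24 h compound treatment.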
HEK293 tox – cytotoxic in the GLP-1 receptor inverse agonist counter-screen | HEK293 cAMP-luciferase reporter cells, luminescence, 24 h | Potency, µM (series often up to 38.3 µM), for the others: at the top dose activity change, negative = inhibition, hits mostly inhibitors | AID 624418 | 410,000 compounds, 0.13% hits;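 note: loss of luciferase light is scored as toxicity; % is set by controls: 0 for no effect and ±100 for the full control effect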
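Seeding density was 200 cells/uL; after overnight-length (12 h) culture, 23 nL compounds went on for 24 h at 37 °C. Readout used a luciferase detection reagent, luminescence taken after 12 min at room temperature.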
Gal4-VP16 FLuc – inhibits Gal4-VP16 luciferase reporter, ROR gamma counter-screen; Drosophila S2 Gal4-VP16 UAS-luciferase, luminescence, 20 h; Potency, µM (titrated, usually from 53.6 µM), for the others: at the highest dose activity, negative = inhibition, actives largely listed as inhibitors; 310,000 compounds, 3.5% hits; AID 2546;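 note: Gal4-VP16 expression switched on by copper sulfate through the metallothionein promoter; % is set by controls: 0 for no effect and ±100 for the full control effect; nearly all actives have a fitted effect of over 50% in size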
An asterisk follows results filed as active; u = inconclusive; x = no result given; [ ] = dose if it differs, or a comment. Calls come from the whole dose curve; as a rule, active = well fitted curve in the direction sought with a large enough effect; inconclusive = small, poorly fitted or top-dose-only effect, or another doubt; inactive = no such curve, though single readings can be large; an effect the other way counts as inactive or inconclusive. Potency is the fitted concentration of half-maximal effect.

SMILES	GLP-1R agonist	RORg inh	GLP-1R inv ag	HEK293 tox	Gal4-VP16 FLuc
CC1=NN(C(=O)c2csc(C(C)C)c2)C(O)(C(F)(F)F)C1 (stereo unspecified)	2%	5µM*	1.3µM*	u	4.5µM*
Cc1[nH]n(-c2ccc(Cl)cc2)c(=O)c1C(=O)c1ccccc1	-1%	u	-30%	-7%	-25%
COc1ccc(S(=O)(=O)c2cnc3ccccc3n2)cc1	13%	11µM*	-6%	-15%	u
COc1cc(OC)c2cc(C(=O)N/N=C/c3cccc(OC)c3O)[nH]c2c1	5%	2.2µM*	-7%	9%	4.5µM*
Cc1n[nH]c(=S)n1/N=C/c1c(O)ccc2ccccc12	1%	u	14%	-24%	u
Cc1cc(OCCCn2ccnc2)cc(C(C)C)c1	-3%	32µM*	3%	-2%	-1%
COc1cc(C2C(=O)N(C3CCCCCC3)CC(=O)N2CCc2ccccc2)ccc1OC(C)C (stereo unspecified)	x	x	7%	-3%	x
CN(CC1CCCO1)S(=O)(=O)c1ccc(C(=O)Nc2nnc(-c3ccccc3)o2)cc1 (stereo unspecified)	-3%	0.63µM*	-5%	-1%	0.56µM*
CCN(CC)CCCN(c1ccccc1)C1Cc2ccccc2C1	-2%	-42%	x	x	-21%
CCC(=O)NNc1nc2c(C)c(C)ccc2s1	-3%	7.9µM*	6%	-7%	-29%
Cc1ccc2c(=O)c3cccc(CC(=O)O)c3oc2c1C	x	-11%	x	x	-6%
COc1ccc2c(c1)C(=O)[C@@H](OC(=O)NS(=O)(=O)c1ccc(C)cc1)[C@H](c1ccc(OC)c(Br)c1)O2	x	-33%	x	x	6%
O=C1COc2ccc(C(=O)CSc3nc4ccccc4c(=O)n3-c3ccc(Cl)c(Cl)c3)cc2N1	3%	-29%	-12%	-19%	6%
C(=N\Nc1nc2ccccc2[nH]1)/c1ccccc1	13%	10µM*	-11%	u	u
C=C1C(=O)[C@@]23[C@H](O)C[C@@H]4C(C)(C)CC[C@H](O)[C@]4(C)[C@@H]2C[C@H](O)[C@@H]1[C@H]3O	-24%	2.5µM*	u	-11%	3.2µM*
O=C(CCc1ccccc1)NNC(=O)c1ccccn1	3%	10µM*	u	-33%	u
COC(=O)CN=Cc1c(C)[nH]n(-c2ccccc2)c1=O	0%	0%	2%	-4%	5%
O=C(c1ccccc1O)N1N=C(C(F)(F)F)CC1(O)c1ccc([N+](=O)[O-])cc1 (stereo unspecified)	13%	11µM*	u	u	10µM*
COc1ccc(OC)c(-n2c(-c3cccc(C)c3)n[nH]c2=S)c1	4%	2.5µM*	-11%	0%	-29%
CCCN1CNC(=S)N(c2ccccc2OC)C1	-4%	u	7%	2%	-23%
Cc1cccc(NC(=S)N/N=C/c2cccc([N+](=O)[O-])c2)c1	6%	1.1µM*	u	u	-9%[0.365 µM]
CC(C)(C)c1ccc2c(S(=O)(=O)O)c(C(C)(C)C)ccc2c1	7%	32%	x	x	4%
CCc1noc(-c2ccc(N(C)Cc3ccc(OC)cc3)c([N+](=O)[O-])c2)n1	x	x	u	-28%	x
COC(=O)c1nnc(C(=O)NCc2ccccc2)c2[nH]c3ccc(OC)cc3c12	x	10%	x	x	-5%
O=[N+]([O-])c1ccc(C=Nc2ccc(Cl)c([N+](=O)[O-])c2)s1	x	u	x	x	-24%[10 µM]
SMILES	GLP-1R agonist	RORg inh	GLP-1R inv ag	HEK293 tox	Gal4-VP16 FLuc
Cc1cccc(NC(=O)c2cc3ccccc3oc2=O)c1	15%	2.8µM*	7%	2%	u
CCN1CNC(=S)N(c2cccc(C)c2C)C1	-12%	11µM*	-1%	-3%	u
C=CCNC(=S)Nc1ccc2nc(C)c(C)nc2c1	3%	-37%	0%	4%	-6%
N#CCCNS(=O)(=O)c1ccc(C(=O)OCCCOC(=O)c2ccc(S(=O)(=O)NCCC#N)cc2)cc1	-3%	11µM*	21%	12%	18µM*
COc1ccccc1C(C[N+](=O)[O-])c1c(N)n(C)c(=O)n(C)c1=O (stereo unspecified)	-11%	u	2.8µM*	u	14µM*
Cc1ccc(-c2nc3sc(C(N)=O)c(N)c3c3c2CCCC3)cc1	17%	-43%	0%	192%	-2%
CCc1ccc(N2C(=O)N(CC(=O)C(C)(C)C)c3ccccc3S2(=O)=O)cc1	0%	x	10%	-1%	x
Cc1ccc(NC(=O)CN(C)CC(=O)Nc2ccccc2C#N)cc1	11%	28%	-5%	-26%	1%[10 µM]
COC(=O)c1ccc(C(=O)OC)c(NC(=O)CSc2cccc[n+]2[O-])c1	3%	5µM*	u	u	3.5µM*
CC1=C(C(=O)Nc2ccccc2)C(c2ccc(C)cc2)N=C(Nc2nc3ccccc3o2)N1 (stereo unspecified)	-13%	u	u	u	11µM*
C=CCC(Nc1ccc(OC)cc1)(C(=O)OCC)c1ccccc1 (stereo unspecified)	x	-17%	x	x	3%
CCCCc1ccc(NC(=S)Nc2ccc(Nc3ccc(OC)cc3)cc2)cc1	-3%	1.1µM*	u	10%	1.6µM*
CCOc1ccc(C(=O)NCc2ccco2)cc1OC	2%	u	23%	0%	-25%
CC/C=C\C/C=C\C/C=C\C/C=C\C/C=C\C/C=C\CCC(=O)O[C@H](COCCCCCCCCCCCCCCCC)COP(=O)([O-])OCC[N+](C)(C)C	x	1%	x	x	-3%
CCc1ccccc1NC(=O)C(=O)NCCCN1CCOCC1	6%	x	17%	0%	x
C=CCOc1c(CNc2cccc(C(=O)O)c2)cccc1OCC	-2%	4%	0%	-10%	13%
Cc1cc(C(=O)CSc2nc3ccccc3[nH]2)c(C)n1Cc1ccco1	-2%	u	u	20%	16µM*
COc1ccc(C(=O)N/N=C(\N)c2cc3ccccc3oc2=O)cc1	8%	0.89µM*	16%	-4%	u
CCc1ccc(C2c3c(-c4ccccc4O)n[nH]c3C(=O)N2Cc2ccncc2)cc1 (stereo unspecified)	x	x	u	-32%	x
O=C(COc1ccc(Cl)cc1)Nc1ccc2nc(SCC(=O)N3CCOCC3)sc2c1	x	x	7%	-10%	x
O=C1C=CC(=O)N1CCCCCCN1C(=O)C=CC1=O	-22%	3.2µM*	u	u	0.89µM*
COc1ccc(-c2cc(C)no2)cc1S(=O)(=O)N1CCCN(Cc2ccccc2Cl)C1	8%	-25%	8.9µM*	-2%	1%
O=C(NC(=S)Nc1ccc(N2CCOCC2)cc1)c1ccc(Cl)cc1	0%	4µM*	16%	1%	7.1µM*
CCCCC/C=C\C/C=C\CCCCCCCC(=O)NCCc1ccc(O)c(O)c1	x	5%	x	x	3%
